Assay results as given in PubChem BioAssay (NCI).
The panel holds about 79,000 compounds, 15% with a hit somewhere; the sample as a whole holds those more often. The source made the active and inactive calls. Cut-off read from the data, not from the text of the source: active = growth inhibition above about 70%; inactive = the rest.

How the values were obtained:
[1] = NCI Yeast Anticancer Drug Screen. Data for the rad52 strain (AID 147);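 note: 0% = growth of vehicle-treated control cultures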; conditions: S. cerevisiae rad52 mutant growth inhibition, active compounds read high
Outline: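 The repair-mutant yeast strain was incubated with compounds, then growth was read and inhibition derived relative to vehicle.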

[2] = NCI Yeast Anticancer Drug Screen. Data for the wt1 strain (AID 149);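 note: 0% = growth of vehicle-treated wt1 cultures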; conditions: S. cerevisiae wt1 strain (SPY 50644) growth inhibition, active compounds read high
Outline: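 Vehicle-normalised growth inhibition; strain wt1; compound exposure.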

[3] = NCI Yeast Anticancer Drug Screen. Data for the rad50EPP+ strain (AID 151);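 note: 0% = growth of vehicle-treated control cultures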; conditions: S. cerevisiae rad50 mutant strain, active compounds read high
Outline: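 Vehicle-normalised growth inhibition; rad50EPP+ yeast strain, altered in DNA damage repair, compound-treated.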

[4] = NCI Yeast Anticancer Drug Screen. Data for the mgt1 strain (AID 153); conditions: S. cerevisiae mgt1 mutant growth inhibition, active compounds read high
Outline: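 Vehicle-normalized growth inhibition is determined in mgt1 yeast, a strain selected for a defined alteration in DNA repair or cell cycle control.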

[5] = NCI Yeast Anticancer Drug Screen. Data for the rad50 strain (AID 155);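 note: 0% = growth of vehicle-only cultures of the same strain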; conditions: S. cerevisiae rad50 strain growth inhibition, active compounds read high
Outline: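 A DNA repair-deficient yeast mutant serves as the test organism; compound-induced growth inhibition is calculated against vehicle-treated cells.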

[6] = NCI Yeast Anticancer Drug Screen. Data for the mec2-1 strain (AID 157); conditions: S. cerevisiae mec2-1 strain, active compounds read high
Outline: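 Mutant yeast (mec2-1) grown with compound; growth inhibition relative to vehicle control reported.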

[7] = NCI Yeast Anticancer Drug Screen. Data for the rad14 strain (AID 159);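 note: 0% = growth of vehicle-treated control cultures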; conditions: S. cerevisiae rad14 strain growth inhibition, active compounds read high
Outline: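 Vehicle-treated cultures served as the baseline for growth inhibition of a DNA repair-mutant yeast strain exposed to each compound.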

[8] = NCI Yeast Anticancer Drug Screen. Data for the sgs1 mgt1 strain (AID 161);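 note: 0% = growth of cultures given vehicle only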; conditions: S. cerevisiae sgs1 mgt1 strain, active compounds read high
Outline: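 Percent growth inhibition was derived by comparing compound-exposed mutant yeast with vehicle-exposed cultures. The strain carries alterations in DNA damage repair.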

[9] = NCI Yeast Anticancer Drug Screen. Data for the CLN2oe strain (AID 163);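 note: 0% = growth of vehicle-only control cultures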; conditions: S. cerevisiae CLN2oe strain, active compounds read high
Outline: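 Compounds are applied to yeast harbouring a defined cell-cycle control change; reduced growth compared with vehicle-treated controls gives the value.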

[10] = NCI Yeast Anticancer Drug Screen. Data for the cln2 rad14 strain (AID 165);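 note: 0% = growth equal to vehicle treated cultures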; conditions: S. cerevisiae cln2 rad14 strain, active compounds read high
Outline: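 Readout is yeast growth inhibition versus vehicle-treated controls, using a strain with cln2 and rad14 alterations exposed to compound.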

[11] = NCI Yeast Anticancer Drug Screen. Data for the bub3 strain (AID 167); conditions: S. cerevisiae bub3 mutant strain, active compounds read high
Outline: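 Inhibition values come from growth of compound-treated mutant yeast normalised to vehicle-treated controls.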

[12] = NCI Yeast Anticancer Drug Screen. Data for the wt2 strain (AID 169);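 note: 0% = growth of vehicle-treated yeast cultures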; conditions: S. cerevisiae wt2 strain growth inhibition, active compounds read high
Outline: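 Against vehicle-treated controls, the growth of yeast exposed to each compound was compared, and the inhibition was recorded.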

[13] = NCI Yeast Anticancer Drug Screen. Data for the mlh1 strain (AID 171);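 note: 0% = growth of vehicle-treated control cultures of the same strain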; conditions: S. cerevisiae mlh1 strain growth inhibition, active compounds read high
Outline: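 Measured: yeast growth. Reference: vehicle-treated controls. Organism: strain with a defined alteration affecting DNA damage repair or cell cycle control, treated with compound.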

[14] = NCI Yeast Anticancer Drug Screen. Data for the sgs1 strain (AID 173);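 note: 0% = growth of vehicle-only control cultures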; conditions: S. cerevisiae sgs1 mutant, active compounds read high
Outline: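 Each compound was added to cultures of the altered yeast strain. Growth was recorded, and inhibition was derived by comparison with vehicle controls.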

[15] = NCI Yeast Anticancer Drug Screen. Data for the mlh1 rad18 strain (AID 175); conditions: S. cerevisiae mlh1 rad18 strain growth inhibition, active compounds read high
Outline: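 Genetically defined yeast (DNA repair-deficient) exposed to compounds; growth inhibition determined relative to vehicle.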

[16] = NCI Yeast Anticancer Drug Screen. Data for the rad18 strain (AID 177); conditions: S. cerevisiae rad18 mutant growth inhibition, active compounds read high
Outline: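 Vehicle-treated cultures served as the baseline for scoring compound-induced growth inhibition in DNA-repair-mutant yeast.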

[17] = at 5.0 µM (retest, dose inferred, filed as 0.5)
[18] = at 50.0 µM (retest, dose inferred, filed as 5.0)

Measured: growth inhibition

Oc1ccc2c(c1)C(O)CCCC2 (stereo unspecified)
active: [1]; at 100.0 µM 86% | [3]; at 100.0 µM 71% | [4]; at 100.0 µM 71% | [5]; [18] 97% | [5]; at 50.0 µM 77.8% | [5]; at 100.0 µM 91% | [6]; [18] 82% | [7]; at 100.0 µM 95% | [8]; [18] 98% | [11]; [18] 96% | [13]; at 100.0 µM 90% | [14]; at 100.0 µM 93% | [15]; [17] 87% | [15]; [18] 99% | [15]; at 50.0 µM 86.8% | [16]; at 100.0 µM 90%
inactive: [1]; at 1.2 µM 5% | [1]; at 3.7 µM 9% | [1]; at 11.0 µM 25% | [1]; at 33.0 µM 38% | [2]; at 1.2 µM -3% | [2]; at 3.7 µM -7% | [2]; at 11.0 µM -4% | [2]; at 33.0 µM -1% | [2]; at 100.0 µM 18% | [3]; at 1.2 µM 10% | [3]; at 3.7 µM 25% | [3]; at 11.0 µM 40% | [3]; at 33.0 µM 53% | [4]; at 1.2 µM -2% | [4]; at 3.7 µM 1% | [4]; at 11.0 µM 4% | [4]; at 33.0 µM 17% | [5]; at 1.2 µM 4% | [5]; at 3.7 µM 16% | [5]; [17] 31% | [5]; at 11.0 µM 28% | [5]; at 33.0 µM 46% | [6]; at 1.2 µM -3% | [6]; at 3.7 µM -1% | [6]; [17] 6% | [6]; at 11.0 µM 2% | [6]; at 33.0 µM 7% | [6]; at 50.0 µM 58.6% | [6]; at 100.0 µM 46% | [7]; at 1.2 µM 5% | [7]; at 3.7 µM 13% | [7]; at 11.0 µM 23% | [7]; at 33.0 µM 43% | [8]; [17] 65% | [8]; at 50.0 µM 34.1% | [9]; at 1.2 µM -4% | [9]; at 3.7 µM -6% | [9]; at 11.0 µM -3% | [9]; at 33.0 µM 7% | [9]; at 100.0 µM 42% | [10]; [17] 0% | [10]; [18] 36% | [10]; at 50.0 µM 35.4% | [11]; at 1.2 µM -9% | [11]; at 3.7 µM -8% | [11]; [17] 30% | [11]; at 11.0 µM -9% | [11]; at 33.0 µM -2% | [11]; at 50.0 µM 66.2% | [11]; at 100.0 µM 35% | [12]; at 1.2 µM -5% | [12]; at 3.7 µM -4% | [12]; at 11.0 µM 25% | [12]; at 33.0 µM 4% | [12]; at 100.0 µM 69% | [13]; at 1.2 µM 2% | [13]; at 3.7 µM 10% | [13]; at 11.0 µM 15% | [13]; at 33.0 µM 29% | [14]; at 1.2 µM 5% | [14]; at 3.7 µM 19% | [14]; at 11.0 µM 24% | [14]; at 33.0 µM 43% | [16]; at 1.2 µM 2% | [16]; at 3.7 µM 10% | [16]; at 11.0 µM 20% | [16]; at 33.0 µM 36%

O=C(Oc1ccc2c(c1)CN(Cc1ccccc1)CO2)c1ccccc1
inactive: [1]; at 1.2 µM -3% | [1]; at 3.7 µM 4% | [1]; at 11.0 µM 8% | [1]; at 33.0 µM 18% | [1]; at 100.0 µM 38% | [2]; at 1.2 µM 2% | [2]; at 3.7 µM 4% | [2]; at 11.0 µM 8% | [2]; at 33.0 µM 13% | [2]; at 100.0 µM 10% | [3]; at 1.2 µM -4% | [3]; at 3.7 µM -3% | [3]; at 11.0 µM 4% | [3]; at 33.0 µM 6% | [3]; at 100.0 µM 22% | [4]; at 1.2 µM -1% | [4]; at 3.7 µM 0% | [4]; at 11.0 µM 2% | [4]; at 33.0 µM 10% | [4]; at 100.0 µM 39% | [5]; at 1.2 µM 2% | [5]; at 3.7 µM 2% | [5]; [17] -1% | [5]; at 11.0 µM 17% | [5]; at 33.0 µM 4% | [5]; [18] 46% | [5]; at 100.0 µM 32% | [6]; at 1.2 µM -2% | [6]; at 3.7 µM 0% | [6]; [17] -15% | [6]; at 11.0 µM 3% | [6]; at 33.0 µM 8% | [6]; [18] 3% | [6]; at 50.0 µM 25.1% | [6]; at 100.0 µM 26% | [7]; at 1.2 µM 4% | [7]; at 3.7 µM 11% | [7]; at 11.0 µM 24% | [7]; at 33.0 µM 40% | [8]; [17] 19% | [8]; [18] 40% | [9]; at 1.2 µM -5% | [9]; at 3.7 µM -5% | [9]; at 11.0 µM -1% | [9]; at 33.0 µM 16% | [9]; at 100.0 µM 42% | [10]; [17] -16% | [10]; [18] 39% | [10]; at 50.0 µM 21.9% | [11]; at 1.2 µM -4% | [11]; at 3.7 µM -2% | [11]; [17] -6% | [11]; at 11.0 µM -29% | [11]; at 33.0 µM 31% | [11]; [18] 46% | [11]; at 100.0 µM 35% | [12]; at 1.2 µM -1% | [12]; at 3.7 µM 3% | [12]; at 11.0 µM 7% | [12]; at 33.0 µM 23% | [12]; at 100.0 µM 40% | [13]; at 1.2 µM 6% | [13]; at 3.7 µM 3% | [13]; at 11.0 µM 7% | [13]; at 33.0 µM 4% | [13]; at 100.0 µM 37% | [14]; at 1.2 µM 4% | [14]; at 3.7 µM 9% | [14]; at 11.0 µM 17% | [14]; at 33.0 µM 42% | [15]; [17] -9% | [15]; [18] 49% | [16]; at 1.2 µM 17% | [16]; at 3.7 µM 15% | [16]; at 11.0 µM 19% | [16]; at 33.0 µM 28%
active: [5]; at 50.0 µM 79.2% | [7]; at 100.0 µM 87% | [8]; at 50.0 µM 77.2% | [11]; at 50.0 µM 72.7% | [14]; at 100.0 µM 70% | [15]; at 50.0 µM 83% | [16]; at 100.0 µM 72%
